In PubChem BioAssay (Tox21) one finds Potency data, which are given here for 23 compounds.

SMILES strings stand for the structures. Where “and” joins values, the source holds several entries; their conditions need not be identical. Identical values can stand only once. Results filed as inconclusive are left out. Calls of active or inactive are those of the source. Unless noted, calls follow the shape of the dose curve; as a rule, active = well fitted curve in the direction sought with a large enough effect in the repeat runs; inconclusive = weak or mixed curves; inactive = no such curve, though single readings can be large; an effect the other way counts as inactive or inconclusive.

Assay [1] in a line: qHTS assay to identify small molecule antagonists of the estrogen receptor alpha (ER-alpha) signaling pathway using the BG1 cell line in the presence of 0.1 nM 17-beta-estradiol - cell viability counter screen (AID 1259241). Also: nearly all actives have a fitted effect of over 40% in size. In a few lines: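 Viability in VM7Luc4E2 cells after 22 hr compound exposure under 0.1 nM 17beta-estradiol stimulation, by CellTiter-Fluor.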
Assay [2] is described as follows: qHTS assay to identify small molecule antagonists of the androgen receptor (AR) signaling pathway using the MDA cell line in the presence of 0.5 nM R1881 - cell viability counter screen (AID 1259242). Also: nearly all actives have a fitted effect of over 45% in size. Also: potency is read from the fitted curve at half-maximal effect. In short, it runs like this: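 Viability of MDA-kb2 cells was multiplexed with the luciferase AR readout; after 16 hr with compounds and R1881 at 0.5 nM final, CellTiter-Fluor fluorescence was recorded.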

The target of assay [3] is Androgen receptor (Homo sapiens) (UniProt P10275). The experiment in a line: qHTS assay to identify small molecule antagonists of the androgen receptor (AR) signaling pathway using the MDA cell line in the presence of 0.5 nM R1881 (AID 1259243). Also: nearly all actives have a fitted effect of over 50% in size. Also: potency is read from the fitted curve at half-maximal effect. In short, it runs like this:
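Reporter cells cultured without CO2 receive test chemicals, then 0.5 nM R1881 final; after 16 hr at 37C, ONE-Glo is added and light output recorded.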
In general terms: In qHTS, concentration-response curves come from the screen itself.

In assay [4] the target is Estrogen receptor (Homo sapiens) (UniProt P03372). The assay is described as follows: qHTS assay to identify small molecule antagonists of the estrogen receptor alpha (ER-alpha) signaling pathway using the BG1 cell line in the presence of 0.1 nM 17-beta-estradiol (AID 1259244). Also: nearly all actives have a fitted effect of over 50% in size. Also: potency is read from the fitted curve at half-maximal effect. In a few lines: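 Estradiol at 0.1 nM (final) stimulates the endogenous ER-alpha of VM7Luc4E2 cells carrying an ERE-driven luciferase; compounds are co-incubated 22 h at 37C and luciferase output quantified by luminescence.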

Assay [5] is described as follows: qHTS assay to identify small molecule HDAC inhibitors (AID 1259364). Also: potency is read from the fitted curve at half-maximal effect.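 Also: wild-type HCT-116 cells with endogenous class I/II HDAC activity; nearly all actives have a fitted effect of over 45% in size.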 In short, it runs like this: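 Read-out: luminescence of HDAC-Glo I/II reagent, 30 min RT, reflecting class I/II deacetylase activity in whole HCT-116 cells pre-exposed 2 h to DMSO-dissolved compounds.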
A short description of assay [6]: qHTS assay to identify small molecule agonists of the sonic hedgehog signaling (Shh) pathway - cell viability counter screen (AID 1259366). Also: nearly all actives have a fitted effect of over 50% in size. Also: potency is read from the fitted curve at half-maximal effect. In short, it runs like this: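 Stable Gli1-Luc NIH/3T3 clone, 2,000 cells/well. Compound exposure 24hr at 37C. Read-out: CellTiter-Fluor fluorescence.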
Assay [7] can be described thus: qHTS assay to identify small molecule antagonists of the sonic hedgehog signaling (Shh) pathway - cell viability counter screen (AID 1259367). Also: nearly all actives have a fitted effect of over 55% in size. Also: potency is read from the fitted curve at half-maximal effect. In short, it runs like this: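 Seed 3T3 Gli1-Luc cells at 2,000 per well; incubate 4 hr; add compound in DMSO, then conditioned medium; incubate at 37C with 5% CO2; add CellTiter-Fluor after 23 hr; read fluorescence 1 hr later.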

A short description of assay [8]: qHTS assay to identify small molecule agonists of the sonic hedgehog signaling (Shh) pathway (AID 1259368; calls by dose curve;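 also: NIH/3T3-derived 3T3Gli1-Luc cells carrying a stable Gli1-driven firefly luciferase reporter; series mostly up to about 92 µM; nearly all actives have a fitted effect of over 15% in size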). In short, it runs like this:
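A Gli1 transcriptional response element controlled firefly luciferase in 3T3Gli1-Luc cells. Compounds and a positive control were added 4 hr after plating, and cells were incubated a further 24 hr at 37 C before luminescence detection.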

Assay [9] is described as follows: qHTS assay to identify small molecule HDAC inhibitors - cell viability counter screen (AID 1259365). Also: series mostly up to about 92 µM; nearly all actives have a fitted effect of over 50% in size. In a few lines: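 Cytotoxicity was gauged in wild-type HCT-116 cells after a brief 2hr treatment with DMSO-dissolved compounds at 37C and 5% CO2, using CellTiter-Glo luminescence developed for 30min at room temperature.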
Assay [10] in a line: qHTS assay to identify small molecule phospholipidosis (PLD) inducers (AID 1259344; active = well fitted curve in the direction sought with a large enough effect; an effect the other way counts as inactive or inconclusive). In a few lines: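 Quantitative HTS in HepG2: compound plus LipidTOX Red dye for 24 h, paraformaldehyde fixation with Hoechst 33342, widefield high-content imaging; amiodarone as positive and DMSO as negative control.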

Chain of Estrogen receptor (Homo sapiens) (P03372 whole entry, looked up): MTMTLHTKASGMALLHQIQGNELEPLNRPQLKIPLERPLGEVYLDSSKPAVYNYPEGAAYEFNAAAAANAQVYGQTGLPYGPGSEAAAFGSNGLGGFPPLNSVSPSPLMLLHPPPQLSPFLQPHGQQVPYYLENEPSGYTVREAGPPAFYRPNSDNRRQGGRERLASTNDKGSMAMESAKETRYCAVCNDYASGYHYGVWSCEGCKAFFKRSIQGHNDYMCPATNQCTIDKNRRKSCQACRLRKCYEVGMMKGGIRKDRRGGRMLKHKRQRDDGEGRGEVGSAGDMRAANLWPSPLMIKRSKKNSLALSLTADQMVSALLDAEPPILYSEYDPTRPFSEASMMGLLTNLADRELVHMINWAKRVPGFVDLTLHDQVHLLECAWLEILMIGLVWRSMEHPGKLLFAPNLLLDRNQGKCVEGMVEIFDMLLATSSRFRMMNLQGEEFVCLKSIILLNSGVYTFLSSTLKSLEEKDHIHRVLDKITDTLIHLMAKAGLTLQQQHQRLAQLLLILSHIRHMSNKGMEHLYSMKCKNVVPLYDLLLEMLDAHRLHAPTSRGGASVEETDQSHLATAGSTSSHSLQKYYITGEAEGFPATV
Chain of Androgen receptor (Homo sapiens) (P10275 whole entry, looked up): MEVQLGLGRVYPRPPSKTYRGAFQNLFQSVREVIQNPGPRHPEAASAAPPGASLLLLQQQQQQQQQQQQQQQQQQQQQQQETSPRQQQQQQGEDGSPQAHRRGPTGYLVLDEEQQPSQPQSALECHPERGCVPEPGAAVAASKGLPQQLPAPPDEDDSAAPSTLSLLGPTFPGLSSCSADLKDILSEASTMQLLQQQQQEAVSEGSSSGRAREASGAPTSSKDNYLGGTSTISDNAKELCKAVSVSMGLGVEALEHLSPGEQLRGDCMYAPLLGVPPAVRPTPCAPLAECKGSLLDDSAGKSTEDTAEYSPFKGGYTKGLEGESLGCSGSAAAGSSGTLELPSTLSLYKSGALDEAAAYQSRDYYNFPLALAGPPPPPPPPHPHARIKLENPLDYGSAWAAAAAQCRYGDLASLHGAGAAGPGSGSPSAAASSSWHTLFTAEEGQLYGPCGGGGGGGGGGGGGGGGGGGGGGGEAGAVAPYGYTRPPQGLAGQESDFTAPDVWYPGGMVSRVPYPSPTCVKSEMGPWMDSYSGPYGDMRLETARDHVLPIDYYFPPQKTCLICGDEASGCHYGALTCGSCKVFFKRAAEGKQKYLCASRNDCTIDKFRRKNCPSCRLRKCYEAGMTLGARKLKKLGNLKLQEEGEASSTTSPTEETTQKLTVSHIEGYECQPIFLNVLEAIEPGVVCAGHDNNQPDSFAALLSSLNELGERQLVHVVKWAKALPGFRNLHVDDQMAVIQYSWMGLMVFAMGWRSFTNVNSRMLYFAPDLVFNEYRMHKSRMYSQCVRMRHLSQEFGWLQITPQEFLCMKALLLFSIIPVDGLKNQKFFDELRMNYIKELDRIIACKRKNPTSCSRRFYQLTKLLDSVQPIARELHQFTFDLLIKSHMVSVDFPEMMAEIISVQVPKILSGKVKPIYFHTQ

In the case of `[CH3][Hg][Cl]`, the Potency entry in assay [1], in assay [4] and in assay [8] was “inactive” throughout. Besides, the Potency in assay [2] was 21.6 µM (active); in assay [3], 19.3 µM (active); in assay [5], 27.2 µM (active); in assay [6], 4.84 µM (active); in [7], 68.4 µM (active).

With `COC(=O)N(C(=O)N1CO[C@@]2(C(=O)OC)Cc3cc(Cl)ccc3C2=N1)c1ccc(OC(F)(F)F)cc1`, the Potency entry in assay [1], in assay [2], in assay [5], in [9], in [6] and in assay [7] was “inactive” in each case. Moreover, the Potency entry in assay [8] is “inactive”. Also, the Potency is 23.5 µM (active) in assay [3] and 46.9 µM (active) in assay [4].

As for `C=COCCCl`, the Potency result in assay [1], in assay [2], in assay [3], in assay [4], in assay [5] and in [9] was “inactive” in each case. The Potency entry in assay [6], in assay [7] and in assay [8] was “inactive” throughout.

Consider `NC(=O)CCl`, for which the Potency result in assay [1], in [2], in assay [3], in assay [4], in [5] and in assay [9] was “inactive” throughout. The Potency result in assay [7] and in [8] was “inactive” each time.

Turning to `CNC(C)Cc1ccc2c(c1)OCO2` (stereo unspecified), the Potency entry in assay [1], in assay [2], in [3], in assay [4], in assay [10] and in assay [5] was “inactive” throughout. Further, the Potency entry in assay [9] and in assay [8] was “inactive” each time.

On to `N#Cc1ccccc1N`, for which the Potency entry in assay [1], in assay [2], in assay [3], in assay [4], in assay [5] and in assay [9] was “inactive” each time. Further, the Potency result in [6], in assay [7] and in assay [8] was “inactive” each time.

As for `C[As+](C)(C)CC(=O)[O-]`, the Potency result in assay [1], in assay [2], in assay [3], in [4], in assay [5] and in [9] was “inactive” throughout. Besides, the Potency result in assay [6] and in assay [8] was “inactive” throughout.

On to `CN(CCCC(=O)c1cccnc1)N=O`, for which the Potency result in assay [1], in assay [2], in [3], in assay [4], in assay [5] and in assay [9] was “inactive” in each case. Moreover, the Potency result in assay [6], in [7] and in assay [8] was “inactive” each time.

Consider `CN(CCCC(O)c1cccnc1)N=O` (stereo unspecified), for which the Potency entry in assay [1], in assay [2], in [3], in [4], in [5] and in assay [9] was “inactive” each time. Further, the Potency entry in assay [6], in [7] and in assay [8] was “inactive” throughout.

On to `N#C/C=C/c1ccccc1`, for which the Potency result in assay [1], in assay [2], in [3], in assay [4], in assay [5] and in [9] was “inactive” throughout. For the same compound, the Potency entry in assay [6], in assay [7] and in [8] was “inactive” each time.

As to `ClC1=C(Cl)[C@]2(Cl)[C@@H]3[C@@H](Cl)[C@@H](Cl)C[C@@H]3[C@@]1(Cl)C2(Cl)Cl`, the Potency result in assay [1], in [2], in [3], in assay [4], in [5] and in assay [9] was “inactive” throughout. Moreover, the Potency entry in assay [6], in assay [7] and in [8] was “inactive” throughout.

With `ClC1=C(Cl)C2(Cl)C3C(Cl)C(Cl)CC3C1(Cl)C2(Cl)Cl` (stereo unspecified), the Potency entry in assay [1], in [2], in assay [4], in [5], in [9] and in [7] was “inactive” each time. In addition, the Potency entry in assay [8] is “inactive”. The Potency in assay [3] is 60.9 µM (active) and 48.6 µM (active); in [6], 43.1 µM (active) and 61.1 µM (active).

As for `ClC1=C(Cl)[C@]2(Cl)[C@@H]3[C@@H](Cl)[C@H](Cl)C[C@@H]3[C@@]1(Cl)C2(Cl)Cl`, the Potency result in assay [1], in assay [2], in [3], in assay [4], in [5] and in [9] was “inactive” throughout. The Potency entry in assay [6], in assay [7] and in assay [8] was “inactive” in each case.

`COP(N)(=S)OC`: the Potency entry in assay [1], in [2], in assay [3], in [4], in [5] and in assay [9] was “inactive” throughout. The Potency entry in [6], in assay [7] and in assay [8] was “inactive” throughout.

Turning to `COP(=O)(CCC(=O)NCO)OC`, the Potency entry in [1], in assay [2], in [3], in [4], in assay [5] and in [9] was “inactive” throughout. Further, the Potency result in [6], in [7] and in assay [8] was “inactive” throughout.

As to `CCOC(=O)CC(=O)CCl`, the Potency entry in assay [1], in assay [2], in [4], in [5], in assay [9] and in [6] was “inactive” in each case. In addition, the Potency result in assay [7] and in [8] was “inactive” each time. Also, the Potency in assay [3] is 30.6 µM (active).

For the compound `N#CCCO`, the Potency entry in assay [1], in [2], in assay [3], in assay [4], in assay [5] and in assay [9] was “inactive” each time. The Potency entry in assay [6] and in assay [7] was “inactive” each time.

Turning to `CC(=O)c1ccc(-c2ccccc2)cc1`, the Potency result in assay [1], in [2], in assay [4], in assay [9], in [6] and in [7] was “inactive” each time. Further, the Potency result in assay [8] was “inactive”. Besides, the Potency in assay [3] was 19.3 µM (active); in assay [5], 24.3 µM (active).

Take `CC(O)C#N` (stereo unspecified): the Potency entry in assay [1], in assay [2], in [3], in assay [4], in assay [5] and in assay [9] was “inactive” each time. Further, the Potency result in [6] and in assay [7] was “inactive” each time.

Consider `CC(Cl)CN(C)C` (stereo unspecified), for which the Potency result in [1], in assay [2], in assay [3], in [4], in [5] and in assay [9] was “inactive” in each case. Further, the Potency result in [6], in assay [7] and in assay [8] was “inactive” throughout.

In the case of `CCOC(=O)c1ccccc1S(=O)(=O)NC(=O)Nc1nc(Cl)cc(OC)n1`, the Potency entry in [1], in assay [2], in assay [3], in assay [4], in [5] and in [9] was “inactive” each time. Besides, the Potency result in assay [6], in assay [7] and in assay [8] was “inactive” each time.

For the compound `COc1ccc([N+](=O)[O-])cc1O`, the Potency entry in assay [1], in [2], in assay [3], in [4], in [5] and in assay [9] was “inactive” in each case. Also, the Potency result in [6], in assay [7] and in assay [8] was “inactive” each time.

With `CCOP(=S)(OCC)SCS(=O)(=O)CC`, the Potency result in [1], in assay [2], in assay [3], in assay [4], in assay [5] and in assay [9] was “inactive” in each case. Also, the Potency result in assay [6], in assay [7] and in assay [8] was “inactive” in each case.
